Experimental data from PubChem BioAssay (NCI).
Where “and” joins values, the source holds several entries; their conditions need not be identical. Identical values can stand only once. About 83,000 compounds went through this panel and 20% of them were active in at least one assay; those are over-represented in the sample as a whole.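 Method: cells in 96-well plates; compound added at one concentration; 48 h incubation; percent growth measured; values under 10 scored active.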 Unmarked numbers belong to inactive results. Calls of active or inactive are those of the source.

Tested on: HL-60(TB) leukemia
Assay: NCI-60 one-dose screen, 48 h (100 = growth as untreated, 0 = no growth, -100 = all killed)
Conditions: 10 µM unless noted

Row | Compound | growth
1 | C=CCn1c(C)nc2cc(Nc3nc(Nc4ccc5nc(C)n(CC=C)c5c4)c4ccccc4n3)ccc21 | -52% (active)
2 | CC(C(=O)O)n1cc(C#N)c(=O)[nH]c1=O (configuration not stated) | 104% and 90.4%
3 | COc1ccc(C(=O)/C=C/c2cc3ccccc3[nH]c2=O)cc1 | 33.7%
4 | Cc1ccc(-c2nc3nc(-c4ccccc4)nc(N4CCNCC4)c3o2)cc1 | -68.4% (active)
5 | NS(=O)(=O)c1ccc(N2Cc3cc(Cl)ccc3OC3=C2C(=O)N(CC2CCCCC2)C3=O)cc1 | -35.9% (active)
6 | Cc1cc(N2CCCC2)nc(N(CCNc2ccnc3cc(Cl)ccc23)Cc2ccco2)n1 | -52.8% (active)
7 | O=C1Nc2ccc(Cl)cc2C12Nc1cc(Cl)ccc1S2 (configuration not stated) | 42.6%
8 | NC(N)=N/N=C(/c1ccccc1)c1ccc(Cl)cc1 | 105%
9 | Nc1c(N)c2ccccc2c2ccccc12 | 104%
10 | O=C1CC(=NCC(=O)n2c(-c3ccccc3)nc3ccccc32)NN1 | 107%
11 | COC1=CC(=O)c2nc(Cl)ccc2C1=O | -30.1% (active)
12 | CC(=O)Nc1ccc(C(=O)/C=C/c2ccc(N(C)C)cc2)cc1 | 104%
13 | CCCCOC(=O)c1c(C)[nH]c(/C=C2\N=C(c3ccc[nH]3)C=C2OC)c1C | 8.01% (active)
14 | Cn1c(N)c(N=O)c(=O)n(C)c1=O | 105% and 89.8%
15 | Cc1cc(O)c2c(c1)C(=O)c1cc(O)cc(O)c1C2=O | 121% and 83.6%
16 | Cc1cccc(NC2=C(C#N)C(=O)NC3(CCCC3)S2)c1 | 89.7%
17 | COc1ccc(-c2c(C)noc2-c2ccc(O)cc2O)cc1 | 64.9%
18 | CO/N=C(/C)c1ccc(NC(=O)CSc2nnc(-c3ccncc3)n2-c2ccccc2)cc1 | 86%
19 | N#Cc1ccc(NC(=O)Nc2cccc(C#N)c2)cc1 | 68.6%

Row | Compound | growth
20 | COc1ccccc1NC(=O)N/C(N)=N/c1nc2ccccc2s1 | -27.1% (active)
21 | COC(=O)[C@@H](CCCCNC(=O)[C@]12CCC(C)(C)C[C@@H]1C1=CC[C@@H]3[C@@]4(C)C/C(=C/c5ccco5)C(=O)C(C)(C)[C@@H]4CC[C@@]3(C)[C@]1(C)CC2)NC(=O)[C@]12CCC(C)(C)C[C@@H]1C1=CC[C@@H]3[C@@]4(C)C/C(=C/c5ccco5)C(=O)C(C)(C)[C@@H]4CC[C@@]3(C)[C@]1(C)CC2 | 114%
22 | CNS(=O)(=O)Oc1ccc(-c2ccc3occc3c2)cc1 | 100%
23 | N=C(N)c1ccc(-c2ccc(-c3ccc(F)cc3)o2)o1 | -44.2% (active)
24 | Nc1c(C(=O)Nc2ccc(Cl)cc2)cc(-c2nc3ccccc3s2)c(=O)n1NS(=O)(=O)c1ccc(Cl)cc1 | 100%
25 | COc1ccc(-c2cnnn2-c2nonc2-n2cccc2)cc1 | -37.9% (active)
26 | O=[N+]([O-])c1cc(S(=O)(=O)c2ccc(F)c([N+](=O)[O-])c2)ccc1F | 59.9%
27 | O=C(CCl)N(O)c1ccc(/C=C/c2ccccc2)cc1 | 69.4% and 51%
28 | COCCn1c(-c2csc(-c3cn(C)c4ccc(OC)cc34)n2)cc2cccnc21 | 55.8%
29 | C=CCCCOC1[C@H](OCc2ccccc2)C(OCc2ccccc2)C(OC)O[C@@H]1CNC(=O)c1cccc(I)c1 (some centres not stated) | 55.1%
30 | COc1cc2nc(N3CCN(C(=O)C4COc5ccccc5O4)CC3)nc(N)c2cc1OC (configuration not stated) | 104% and 103% and 99.9%
31 | O=S(=O)(NCCCNc1nccc(-c2c(-c3ccc(F)c(O)c3)nc3occn23)n1)c1ccc(Cl)cc1 | 94.2%
32 | COc1ccc(C2=CC(c3ccc(Oc4ccnc5cc(Cl)ccc45)c(OC)c3)c3c(nc(OC)[nH]c3=O)N2)cc1 (configuration not stated) | 85.7%
33 | Oc1c(Br)cc(Cl)cc1C(c1cc(Cl)cc(Br)c1O)C(Cl)(Cl)Cl | 9.73% (active)
34 | O=C(O)CCC(=O)Nc1nnc(-c2ccccc2)s1 | 92.2%
35 | CSc1ccc(C(=O)C[n+]2cccc(C)c2)cc1 | 102%
36 | CCN1C(=O)N(CC)C2C1NN=c1s/c(=C3\C(=O)N(C(C)C)c4ccccc43)c(=O)n12 (configuration not stated) | -22.6% (active)
37 | COc1ccc(-c2nc3sc(-c4ccc(OC)cc4)c(-c4ccc(OC)cc4)n3c2/C=C/c2ccc(C(C)C)cc2)cc1 | 97%
